Data as given in PubChem BioAssay (NCI).
Compounds without any hit were thinned out: in the full panel of roughly 83,000, 20% have a hit.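 Testing used 96-well plates and a 48-hour single-concentration exposure. Example: -40 means 40% of the starting cells died.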 Unmarked numbers belong to inactive results. Activity calls are given as the source filed them. The calls were made as follows: active = growth percent below 10; inactive = the rest.

The compounds below were run on CAKI-1 renal (assay: NCI-60 one-dose screen, 48 h (100 = growth as untreated, 0 = no growth, -100 = all killed)). Settings: 10 µM unless noted.
`CCCCCCSc1ncnc2nc[nH]c12` gave a growth of 95.9%. `C[C@@H]1C[C@H]2C(=O)O[C@@H](C)[C@H](NC(=O)[C@H](Cc3cc(F)cc(F)c3)NC(=O)Nc3ccc(C4CC4)cc3F)C(=O)N3CCC[C@H]3C(=O)N3CCCC[C@H]3C(=O)N[C@@H](C)C(=O)N2C1` was tested, and the growth was 8.8% (active). `O=[N+]([O-])c1ccc(O)c(-c2nc3ccccc3s2)c1` showed a growth of 73%. For `COc1cc2c(cc1OC(C)=O)C(=O)CCCC2`, the growth was 73.8%. `COc1ccc(CC(C#N)c2ccc(Cl)cc2)cc1` (stereo not drawn) gave a growth of 68.9%. Work on `COc1ccc(N(c2nc(-c3ccc([N+](=O)[O-])cc3)cs2)C(C)C)cc1` yielded a growth of 62.6%. `C=C(C)[C@@H]1CC[C@]2(C)[C@H](CC[C@@H]3[C@@H]([C@@](C)(O)CCC=C(C)C)CC[C@]32C)[C@@]1(C)CCC(=O)O` was tested, and the growth was 2.11% [100 µM] (active). `CCOc1ccc(S(=O)(=O)Nc2ccc3c(c2)N(S(=O)(=O)CC)CCC3)cc1` gave a growth of 55.1%. In the case of `Cc1cnc(N)nc1OCCNC(=O)c1cccc(-c2ccc(S(=O)(=O)Nc3ccc4c(c3)N(C(=O)C3CC3)CCC4)cc2)c1`, the growth is reported as 77.4%. For `Fc1cc2[nH]ncc2c2c3c(c(-c4cn[nH]c4)nc12)CCCC3`, the growth was 2.83% (active).

The compounds below were run on A498 renal in the same assay as above. Settings: 10 µM unless noted.
With `O=C1CN(Cc2ccc(C(=O)NO)cc2)C(=O)[C@@H](Cc2ccccc2)N1` the growth was 94.7%. In the case of `COc1ncc(-c2ccc3nccc(C#CCCCCC(=O)NO)c3c2)cc1NS(=O)(=O)c1ccc(F)cc1F`, the growth is reported as -76.1% (active). `CCCCCN(CCCCC)CCCCCCCCN1CCCc2ccccc21` gave a growth of 114%. With `CC1Cc2c(Cl)ncnc2N(C)c2ccc(O)cc21` (stereo not drawn) the growth was 94.1%. For `FC(F)(F)c1ccc2c(c1)Sc1ccccc1N2`, the growth was 80.7%. Compound `Cc1ccc2c(n1)C(=O)C(Cl)=C(Nc1ccc(N3CCN(C)CC3)cc1)C2=O` has a growth of 101%. In the case of `CCOc1cc(/C=N\NC(=O)N/N=C/c2ccc(O)c(OCC)c2)ccc1O`, the growth is reported as 72.6%. Compound `C1=C[C@H]2O[C@@H]1c1ccc3[nH]ccc3c12` has a growth of 98.6%. For `CC1(C)CC[C@]2(C(=O)O)CC[C@]3(C)[C@H](CC[C@@H]4[C@@]5(C)CCC(=O)C(C)(C)[C@@H]5CC[C@]43C)[C@H]2[C@H]1OC(=O)C(F)(F)F`, the growth was -81.2% [100 µM] (active). In the case of `[2H]C1([2H])CCN(C(=O)C2CC2)c2cc(NS(=O)(=O)c3ccc(-c4cccc(C(N)=O)c4)cc3)ccc21`, the growth is reported as -0.663% (active). In the case of `CCOC(=O)c1sc2nc(-c3cc(OC)c(OC)c(OC)c3)nc(N3CCOCC3)c2c1C`, the growth is reported as -0.941% (active). In the case of `O=C(CCN1CCCCC1)c1ccc(Cl)cc1`, the growth is reported as 79.5%. `O=C1CC(C(F)(F)F)Cc2nc3ccc(Br)cc3cc21` (stereo not drawn) showed a growth of 49.7%. `NC(=O)c1cccc(-c2ccc(S(=O)(=O)Nc3ccc4c(c3)N(C(=O)C3CC3)CCC4)cc2)c1` was tested, and the growth was 5.86% (active). `CCOC(=O)CCC[P+](c1ccccc1)(c1ccccc1)c1ccccc1` gave a growth of 86.3%. `CC1(C)CC[C@]2(C(=O)O)CC[C@]3(C)C(=CC[C@@H]4[C@@]5(C)C/C(=C/c6cccnc6)[C@H](O)C(C)(C)[C@@H]5CC[C@]43C)[C@@H]2C1` was tested, and the growth was 23.9% [100 µM]. In the case of `CCC(Br)(CC)C(=O)c1ccc(OCC(=O)O)c(Cl)c1Cl`, the growth is reported as 97.1%. `C#C[C@]1(O)CC[C@H]2[C@@H]3CC=C4c5nc(Nc6ccccc6[N+](=O)[O-])sc5CC[C@]4(C)[C@H]3CC[C@@]21C` showed a growth of 11.7%. `O=C(N/N=C\c1cc(Cl)ccc1O)N/N=C/c1cc(Cl)ccc1O` gave a growth of 80.3%. `C=C(C)[C@@H]1CC[C@]2(C(=O)NCCNCCNC(=O)OC(C)(C)C)CC[C@]3(C)[C@H](CC[C@@H]4[C@@]5(C)CCC(=O)C(C)(C)[C@@H]5CC[C@]43C)[C@@H]12` gave a growth of 58.7% [100 µM]. `Cc1cc(C)c(O)c(CNCCCNCc2cc(C)cc(C)c2O)c1` was tested, and the growth was 47%. For `O=C(Nc1ccc(C(=O)/C=C/c2ccc(N3CCOCC3)cc2)cc1)Nc1ccc([N+](=O)[O-])cc1`, the growth was 5.47% (active). `C[C@H]1[C@H](C)CC[C@]2(C(=O)N3CCN(C)CC3)CC[C@]3(C)C(=CC[C@@H]4[C@@]5(C)C/C(=C/c6ccco6)C(=O)C(C)(C)[C@@H]5CC[C@]43C)[C@H]12` gave a growth of 53.8% [100 µM]. For `Nc1nc(Cl)c2ncn(Cc3cc4c(cc3I)OCO4)c2n1`, the growth was 61.8%. `CC1(C)OC2[C@@H](CNC(=O)NC(=O)NC(=O)CI)O[C@@H](n3cnc4c(NC(=O)Nc5ccccc5)ncnc43)[C@H]2O1` (stereo partly drawn) showed a growth of 99.4%. `Fc1cc2[nH]ncc2c2c3c(c(-c4cn[nH]c4C(F)(F)F)nc12)C1CCC3C1` (stereo not drawn) was tested, and the growth was -80.2% (active). For `CC1Cc2c(Cl)ncnc2N(C)c2ccccc21` (stereo not drawn), the growth was -18.4% (active). In the case of `C=C(C)[C@@H]1CC[C@]2(COCCCN)CC[C@]3(C)[C@H](CC[C@@H]4[C@@](C)(CCCNCCCN)[C@H](C(=C)C)CC[C@]43C)[C@@H]12`, the growth is reported as -77% [100 µM] (active). `CCCCCCSc1ncnc2nc[nH]c12` showed a growth of 95.2%. For `C[C@@H]1C[C@H]2C(=O)O[C@@H](C)[C@H](NC(=O)[C@H](Cc3cc(F)cc(F)c3)NC(=O)Nc3ccc(C4CC4)cc3F)C(=O)N3CCC[C@H]3C(=O)N3CCCC[C@H]3C(=O)N[C@@H](C)C(=O)N2C1`, the growth was -5.24% (active). For `O=[N+]([O-])c1ccc(O)c(-c2nc3ccccc3s2)c1`, the growth was 42.6%. For `COc1cc2c(cc1OC(C)=O)C(=O)CCCC2`, the growth was 68.3%. Compound `COc1ccc(CC(C#N)c2ccc(Cl)cc2)cc1` (stereo not drawn) has a growth of 49.7%. In the case of `COc1ccc(N(c2nc(-c3ccc([N+](=O)[O-])cc3)cs2)C(C)C)cc1`, the growth is reported as 59.5%. For `C=C(C)[C@@H]1CC[C@]2(C)[C@H](CC[C@@H]3[C@@H]([C@@](C)(O)CCC=C(C)C)CC[C@]32C)[C@@]1(C)CCC(=O)O`, the growth was -20.2% [100 µM] (active). `CCOc1ccc(S(=O)(=O)Nc2ccc3c(c2)N(S(=O)(=O)CC)CCC3)cc1` was tested, and the growth was 69.3%. Compound `Cc1cnc(N)nc1OCCNC(=O)c1cccc(-c2ccc(S(=O)(=O)Nc3ccc4c(c3)N(C(=O)C3CC3)CCC4)cc2)c1` has a growth of 40.2%. For `Fc1cc2[nH]ncc2c2c3c(c(-c4cn[nH]c4)nc12)CCCC3`, the growth was -56.5% (active).
